We go through one molecule from the supplement of paper PMC11732987, “Enantioselective OTUD7B fragment discovery through chemoproteomics screening and high-throughput optimisation” (Communications Chemistry, 2025).

Values without a mark were called inactive.

Common to all, as to assay: log2 ratio of Biotin-Ahx-Ub-VS probe labelling (fragment/DMSO); higher = less target engagement (more negative = stronger competition), active = hit call of the paper (q ≤ 0.05, log2 ratio ≤ -1)
Holding throughout (settings): compound concentration: 200 uM; treatment time: 3 h

Experiment [1] has as its target T1, USP19 (UniProt O94966).
T1 sequence (whole entry): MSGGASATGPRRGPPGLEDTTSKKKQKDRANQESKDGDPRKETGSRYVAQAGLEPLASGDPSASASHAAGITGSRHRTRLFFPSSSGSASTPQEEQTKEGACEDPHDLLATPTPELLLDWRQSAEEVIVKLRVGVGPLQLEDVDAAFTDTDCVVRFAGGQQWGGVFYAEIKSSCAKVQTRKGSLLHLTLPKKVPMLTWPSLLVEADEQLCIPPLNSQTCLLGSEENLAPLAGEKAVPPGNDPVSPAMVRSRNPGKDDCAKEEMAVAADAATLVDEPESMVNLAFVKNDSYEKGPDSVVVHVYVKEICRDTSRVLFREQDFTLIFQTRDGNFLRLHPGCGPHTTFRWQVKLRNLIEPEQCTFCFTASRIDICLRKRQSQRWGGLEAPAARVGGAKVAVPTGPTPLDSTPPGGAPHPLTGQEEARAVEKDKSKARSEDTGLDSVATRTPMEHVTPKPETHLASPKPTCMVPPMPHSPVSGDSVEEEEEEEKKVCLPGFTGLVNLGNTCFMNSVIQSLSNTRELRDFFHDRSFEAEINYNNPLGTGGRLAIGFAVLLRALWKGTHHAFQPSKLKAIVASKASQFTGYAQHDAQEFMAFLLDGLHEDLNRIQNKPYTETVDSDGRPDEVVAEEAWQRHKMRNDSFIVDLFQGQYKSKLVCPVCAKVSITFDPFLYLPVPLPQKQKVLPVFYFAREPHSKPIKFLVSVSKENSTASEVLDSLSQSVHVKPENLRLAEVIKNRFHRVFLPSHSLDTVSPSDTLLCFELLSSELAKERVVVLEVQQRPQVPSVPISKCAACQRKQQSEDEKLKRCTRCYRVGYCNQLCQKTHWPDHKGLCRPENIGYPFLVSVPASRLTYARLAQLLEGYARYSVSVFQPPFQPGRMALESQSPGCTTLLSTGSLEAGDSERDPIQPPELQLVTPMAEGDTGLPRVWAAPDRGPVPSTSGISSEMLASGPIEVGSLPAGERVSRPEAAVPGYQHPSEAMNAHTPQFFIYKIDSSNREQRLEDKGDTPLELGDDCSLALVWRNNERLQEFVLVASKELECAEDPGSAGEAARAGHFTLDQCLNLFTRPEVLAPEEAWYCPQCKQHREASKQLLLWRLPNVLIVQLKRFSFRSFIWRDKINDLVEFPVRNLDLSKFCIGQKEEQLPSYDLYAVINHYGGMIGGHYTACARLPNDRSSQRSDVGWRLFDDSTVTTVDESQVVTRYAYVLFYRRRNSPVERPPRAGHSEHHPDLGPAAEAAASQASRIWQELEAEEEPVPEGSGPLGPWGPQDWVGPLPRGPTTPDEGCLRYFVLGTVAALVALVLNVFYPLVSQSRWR
An outline of the steps: (§1)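 Fragment (200 µM) or vehicle was incubated for 3 h with triplicate HEK293T lysate samples of 495 µg, which were then treated with Biotin-Ahx-Ub-VS at 0.5 µM final for 1 h. Labelled DUBs were enriched on NeutrAvidin, digested with LysC and trypsin, and analysed by diaPASEF LC-MS/MS. Values are average log2 fragment/vehicle ratios from an unpaired t-test on global-median-normalised Spectronaut label-free quantities, using proteins with ≥2 unique peptides.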

Experiment [2] deals with T2, USP22 (UniProt Q9UPT9).
T2 sequence (whole entry): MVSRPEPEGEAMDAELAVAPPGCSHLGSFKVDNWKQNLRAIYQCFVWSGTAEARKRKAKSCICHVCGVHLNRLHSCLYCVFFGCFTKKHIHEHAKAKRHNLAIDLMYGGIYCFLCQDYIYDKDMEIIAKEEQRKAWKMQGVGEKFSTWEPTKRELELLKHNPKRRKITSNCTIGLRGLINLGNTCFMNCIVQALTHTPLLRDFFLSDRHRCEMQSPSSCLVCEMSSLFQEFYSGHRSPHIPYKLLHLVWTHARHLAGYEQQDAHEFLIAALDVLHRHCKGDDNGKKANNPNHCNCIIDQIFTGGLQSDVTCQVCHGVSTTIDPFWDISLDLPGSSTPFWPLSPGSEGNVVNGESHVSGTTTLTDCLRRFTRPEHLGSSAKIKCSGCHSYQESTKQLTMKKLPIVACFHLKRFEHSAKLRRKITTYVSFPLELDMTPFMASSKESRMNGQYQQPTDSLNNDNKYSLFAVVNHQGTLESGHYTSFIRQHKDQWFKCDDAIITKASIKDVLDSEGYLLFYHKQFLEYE
An outline of the steps:
as §1

For experiment [3], the target named is USP24 (UniProt Q9UPU5). An outline of the steps:
as §1

For experiment [4], the target named is T3, USP25 (UniProt Q9UHP3).
T3 sequence (whole entry): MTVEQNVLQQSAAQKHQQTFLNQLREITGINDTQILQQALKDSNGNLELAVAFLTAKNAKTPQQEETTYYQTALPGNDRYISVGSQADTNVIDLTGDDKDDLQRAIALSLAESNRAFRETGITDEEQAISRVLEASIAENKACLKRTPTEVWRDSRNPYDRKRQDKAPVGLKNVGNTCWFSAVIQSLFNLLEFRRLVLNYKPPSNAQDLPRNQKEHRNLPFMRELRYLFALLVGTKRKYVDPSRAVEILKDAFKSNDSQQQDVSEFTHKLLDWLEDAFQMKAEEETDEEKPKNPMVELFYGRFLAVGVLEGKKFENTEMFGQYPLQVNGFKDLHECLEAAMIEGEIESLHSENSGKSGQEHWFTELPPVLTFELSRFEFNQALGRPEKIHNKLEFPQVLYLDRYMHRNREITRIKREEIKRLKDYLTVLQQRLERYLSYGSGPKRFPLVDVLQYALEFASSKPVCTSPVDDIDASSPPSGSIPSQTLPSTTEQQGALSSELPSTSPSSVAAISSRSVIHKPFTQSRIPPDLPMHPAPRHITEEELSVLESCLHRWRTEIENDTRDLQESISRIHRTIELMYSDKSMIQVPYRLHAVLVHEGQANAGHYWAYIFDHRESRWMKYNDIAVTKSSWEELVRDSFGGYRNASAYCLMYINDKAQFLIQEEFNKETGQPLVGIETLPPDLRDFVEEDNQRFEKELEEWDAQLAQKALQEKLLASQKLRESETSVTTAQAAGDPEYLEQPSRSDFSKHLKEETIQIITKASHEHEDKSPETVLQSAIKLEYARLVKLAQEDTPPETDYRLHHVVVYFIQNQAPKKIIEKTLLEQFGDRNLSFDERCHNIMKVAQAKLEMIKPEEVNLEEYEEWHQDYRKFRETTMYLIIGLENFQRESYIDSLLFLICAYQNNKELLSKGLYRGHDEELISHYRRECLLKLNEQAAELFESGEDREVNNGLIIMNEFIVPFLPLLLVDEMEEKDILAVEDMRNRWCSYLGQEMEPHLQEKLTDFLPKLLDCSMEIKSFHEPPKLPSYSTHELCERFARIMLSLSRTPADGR
In short, it runs like this:
as §1

Experiment [5] concerns the target T4, USP28 (UniProt Q96RU2).
T4 sequence (whole entry): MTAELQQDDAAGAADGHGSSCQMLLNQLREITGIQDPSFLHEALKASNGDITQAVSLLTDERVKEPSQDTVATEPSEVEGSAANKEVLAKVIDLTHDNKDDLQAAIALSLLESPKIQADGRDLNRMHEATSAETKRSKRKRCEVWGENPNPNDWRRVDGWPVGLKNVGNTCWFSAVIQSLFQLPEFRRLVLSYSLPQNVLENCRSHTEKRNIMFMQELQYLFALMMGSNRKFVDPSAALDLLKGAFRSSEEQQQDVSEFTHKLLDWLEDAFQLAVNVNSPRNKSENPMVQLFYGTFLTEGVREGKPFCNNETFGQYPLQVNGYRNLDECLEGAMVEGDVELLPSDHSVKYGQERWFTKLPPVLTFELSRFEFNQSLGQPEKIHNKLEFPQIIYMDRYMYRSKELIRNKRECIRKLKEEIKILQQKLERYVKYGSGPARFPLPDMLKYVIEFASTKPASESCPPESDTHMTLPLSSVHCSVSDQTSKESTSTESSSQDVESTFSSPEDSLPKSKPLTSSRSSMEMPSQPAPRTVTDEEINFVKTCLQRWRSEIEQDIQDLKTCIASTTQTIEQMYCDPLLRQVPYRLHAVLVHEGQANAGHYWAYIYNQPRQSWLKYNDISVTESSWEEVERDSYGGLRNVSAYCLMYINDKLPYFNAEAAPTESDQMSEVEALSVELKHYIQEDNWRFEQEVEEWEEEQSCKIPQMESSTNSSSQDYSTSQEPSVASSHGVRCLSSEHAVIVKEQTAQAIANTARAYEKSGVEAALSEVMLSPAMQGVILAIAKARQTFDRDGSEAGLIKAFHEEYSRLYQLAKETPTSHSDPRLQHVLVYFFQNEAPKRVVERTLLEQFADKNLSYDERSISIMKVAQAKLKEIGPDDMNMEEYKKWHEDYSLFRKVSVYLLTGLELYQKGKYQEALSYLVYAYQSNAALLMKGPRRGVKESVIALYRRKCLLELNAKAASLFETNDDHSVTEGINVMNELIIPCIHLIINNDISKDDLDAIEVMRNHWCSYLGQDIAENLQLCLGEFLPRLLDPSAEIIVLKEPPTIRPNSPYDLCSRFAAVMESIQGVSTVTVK
An outline of the steps: as §1

Sequence of USP24 (Q9UPU5 whole entry): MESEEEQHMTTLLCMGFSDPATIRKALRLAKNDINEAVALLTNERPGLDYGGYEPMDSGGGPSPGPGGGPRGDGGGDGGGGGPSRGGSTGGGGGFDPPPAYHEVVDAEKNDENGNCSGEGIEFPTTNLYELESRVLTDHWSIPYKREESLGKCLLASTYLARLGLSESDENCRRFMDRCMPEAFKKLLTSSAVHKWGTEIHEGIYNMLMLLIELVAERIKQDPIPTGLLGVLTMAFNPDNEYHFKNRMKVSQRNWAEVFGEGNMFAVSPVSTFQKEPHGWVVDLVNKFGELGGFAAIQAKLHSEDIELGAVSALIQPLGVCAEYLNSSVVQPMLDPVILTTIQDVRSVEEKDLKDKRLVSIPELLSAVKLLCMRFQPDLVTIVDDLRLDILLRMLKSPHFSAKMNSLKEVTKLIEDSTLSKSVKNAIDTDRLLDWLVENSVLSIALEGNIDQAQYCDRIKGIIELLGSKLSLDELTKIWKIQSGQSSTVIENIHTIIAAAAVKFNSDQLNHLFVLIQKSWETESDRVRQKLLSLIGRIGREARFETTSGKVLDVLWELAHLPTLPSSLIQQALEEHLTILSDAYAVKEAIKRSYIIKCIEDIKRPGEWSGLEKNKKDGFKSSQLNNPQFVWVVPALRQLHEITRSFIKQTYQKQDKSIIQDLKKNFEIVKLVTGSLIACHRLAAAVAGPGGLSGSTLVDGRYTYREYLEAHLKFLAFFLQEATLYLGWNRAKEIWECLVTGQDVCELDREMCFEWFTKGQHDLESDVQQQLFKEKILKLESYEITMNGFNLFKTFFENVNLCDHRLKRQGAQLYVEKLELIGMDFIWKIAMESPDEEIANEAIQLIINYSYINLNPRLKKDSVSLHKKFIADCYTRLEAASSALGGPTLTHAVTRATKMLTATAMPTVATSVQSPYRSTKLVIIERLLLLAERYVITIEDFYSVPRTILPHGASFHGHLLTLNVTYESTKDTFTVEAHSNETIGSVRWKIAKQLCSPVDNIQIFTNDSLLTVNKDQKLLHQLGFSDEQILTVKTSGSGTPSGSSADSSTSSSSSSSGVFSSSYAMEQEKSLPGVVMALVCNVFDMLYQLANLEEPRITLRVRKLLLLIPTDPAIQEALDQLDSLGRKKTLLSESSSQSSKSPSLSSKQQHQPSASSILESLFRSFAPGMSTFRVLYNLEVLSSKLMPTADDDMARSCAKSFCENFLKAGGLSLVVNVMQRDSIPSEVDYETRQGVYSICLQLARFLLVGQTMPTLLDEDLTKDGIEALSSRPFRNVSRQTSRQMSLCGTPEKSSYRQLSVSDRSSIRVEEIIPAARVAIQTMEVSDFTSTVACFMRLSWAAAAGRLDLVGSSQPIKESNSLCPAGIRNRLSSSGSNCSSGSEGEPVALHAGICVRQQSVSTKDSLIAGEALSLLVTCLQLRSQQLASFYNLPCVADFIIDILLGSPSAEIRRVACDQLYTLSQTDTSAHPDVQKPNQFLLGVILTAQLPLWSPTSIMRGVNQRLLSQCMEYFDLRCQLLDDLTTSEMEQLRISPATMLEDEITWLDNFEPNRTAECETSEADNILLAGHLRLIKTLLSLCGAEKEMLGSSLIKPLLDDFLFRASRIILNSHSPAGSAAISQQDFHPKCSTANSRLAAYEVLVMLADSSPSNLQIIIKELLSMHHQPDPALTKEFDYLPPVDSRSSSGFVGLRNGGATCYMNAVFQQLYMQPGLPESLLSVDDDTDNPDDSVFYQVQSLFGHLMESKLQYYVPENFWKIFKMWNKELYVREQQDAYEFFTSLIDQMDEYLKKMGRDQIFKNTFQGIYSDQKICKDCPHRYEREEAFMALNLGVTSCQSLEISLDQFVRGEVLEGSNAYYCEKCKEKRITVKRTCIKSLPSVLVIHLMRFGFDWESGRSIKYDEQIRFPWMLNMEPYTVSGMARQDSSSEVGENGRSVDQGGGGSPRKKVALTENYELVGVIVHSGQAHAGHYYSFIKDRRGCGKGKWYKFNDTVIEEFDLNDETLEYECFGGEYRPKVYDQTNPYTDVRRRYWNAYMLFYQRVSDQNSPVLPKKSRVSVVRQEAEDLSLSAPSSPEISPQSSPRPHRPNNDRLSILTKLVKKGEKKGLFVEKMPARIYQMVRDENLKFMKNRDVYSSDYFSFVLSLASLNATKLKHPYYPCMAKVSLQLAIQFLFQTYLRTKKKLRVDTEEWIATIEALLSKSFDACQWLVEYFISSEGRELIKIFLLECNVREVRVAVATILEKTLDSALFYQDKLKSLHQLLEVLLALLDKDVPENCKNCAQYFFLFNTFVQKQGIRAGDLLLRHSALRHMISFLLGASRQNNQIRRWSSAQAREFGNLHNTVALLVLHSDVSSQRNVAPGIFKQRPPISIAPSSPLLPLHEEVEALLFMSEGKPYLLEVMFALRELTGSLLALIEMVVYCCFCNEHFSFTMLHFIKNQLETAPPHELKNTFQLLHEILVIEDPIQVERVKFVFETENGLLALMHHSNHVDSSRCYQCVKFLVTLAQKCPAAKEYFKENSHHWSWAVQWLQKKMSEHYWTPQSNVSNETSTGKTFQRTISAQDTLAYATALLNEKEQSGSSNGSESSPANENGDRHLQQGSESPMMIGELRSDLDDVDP

For `O=C(CCl)N[C@H]1CC[C@@H](CO)CC1`, the “log2 ratio of Biotin-Ahx-Ub-VS probe labelling” value was -0.828 in experiment [1]; -0.256 in experiment [2]; -1.05 (active) in experiment [3]; -0.739 in experiment [4]; -1.09 (active) in experiment [5].
